From PubChem
Sampled rows, rich in hits. Any-hit rate of the full collection: about 0.86%.
HIV TAR-Tat: HIV-1 TAR-Tat binding disruption; AID 1259389; 0.6% of 100,000 active; z-score (test concentration not listed); HIV-1 TAR RNA, Tat peptide displacement FRET; active compounds read high; active = z-score of 3 or more in at least 2 runs
CDC25B-CDK2 inh: human CDC25B-CDK2/CyclinA binding inhibition | P30305+P24941 | HTRF CDC25B-CDK2/CyclinA binding, anti-His/anti-Flag; active compounds read high | z-score (no concentration beside the values) | 0.72% of 94,000 active; in the data active = z-score above about 3.2
Active calls of the source: *; nt = no result shown.

SMILES	HIV TAR-Tat	CDC25B-CDK2 inh
CCOc1ccc(S(=O)(=O)[C@H]2CS(=O)(=O)C[C@@H]2NC2CCCC2)cc1	-0.25	-2.3
COc1ccc(CNc2ccc3c(c2)ncn3C)cc1OC	1.3	2.3
O=c1cc(-c2cc(O)c(O)c([C@@H]3O[C@H](CO)[C@@H](O)[C@H](O)[C@H]3O)c2)oc2cc(O[C@@H]3O[C@H](CO)[C@@H](O)[C@H](O)[C@H]3O)cc(O)c12	25*	nt
CCOC(=O)c1cnc2ccc(Br)cc2c1NCc1ccco1	-1.2	-3.2
O=C(NCC1COc2ccccc2O1)Nc1ccc(Cl)cc1 (stereo unspecified)	nt	-0.86
Cc1cc2c3c(C)n(C4CCCCC4)c(C)c3c(C)nn2c1	nt	0.79
O=C(CSCC(=O)Nc1cccc(C(F)(F)F)c1)Nc1ccccc1	nt	-1.5
CC1(C)C2(Cl)C(Cl)C(Cl)C(Cl)(C(Cl)Cl)C1(Cl)C2Cl (stereo unspecified)	-2.3	nt
C=CCN1/C(=C/c2cc[n+](C)cc2)Sc2ccccc21	4.1*	0.36
CCOC(=O)C1=C(C(=O)OCC)SC(=C2C(=S)C(C)(C)Nc3cc(C)ccc32)S1	-0.02	17*
CCN(CC)c1ccc(NC(=O)CCc2c(C)nc3c4c(C)cc(C)nc4nn3c2C)c(C)c1	6.4*	-0.09
O=C(CSc1nc(-c2ccc3c(c2)OCO3)nc2cc(=O)[nH]n12)NCCCc1ccccc1	2.5	nt
Cc1cccc(C2C(C#N)=C3N=C(N)c4ccccc4N3C3=C2C(=O)CCC3)c1 (stereo unspecified)	1	-1.6
CC(C)=CC[C@@H](OC(=O)C=C(C)C)C1=CC(=O)c2c(O)ccc(O)c2C1=O	23*	nt
Cc1sc(-c2c[nH]c3ccccc23)nc1-c1c[nH]c2ccccc12	nt	18*
COc1ccc(NS(=O)(=O)c2ccc(N3CCCCS3(=O)=O)cc2)cc1	0.53	nt
COc1ccc(C2CC(=O)N3CN(c4ccc(OC)cc4OC)CSC3=C2C#N)c(OC)c1 (stereo unspecified)	-1.7	5.7
COc1cc(Br)c(CC2c3cc(OC)c(OC)cc3CCN2C)cc1OC (stereo unspecified)	0.98	nt
COc1ccc(Nc2nc3c4ccccc4n(C(C)=O)c3s2)cn1	0.35	14*
CC(C)Cn1cnc2nc(CSc3ccccc3NC(=O)CCC3CCCC3)cc(=O)n21	-0.53	-2.4
O=C(COCc1cc(-c2cccs2)on1)NC1CCCC1	-1.6	nt
Cc1ccc(CNC(=O)CC(C)CC2=NS(=O)(=O)c3ccccc3N2)o1 (stereo unspecified)	0.5	nt
O=C(O)CSCC(=O)Nc1nc(SCc2ccc(Cl)cc2)n[nH]1	nt	7*
Cn1c(SCC(=O)Nc2ccc3[nH]c(=O)[nH]c3c2)nnc1-c1ccccc1	0.78	-0.17
Cc1ccc2oc(C(=O)Nc3sc4c(c3C(=O)NCc3ccco3)CCC4)cc(=O)c2c1	-2.3	-0.74
SMILES	HIV TAR-Tat	CDC25B-CDK2 inh
O=C1CC(c2ccco2)Cc2[nH]c(=O)c(-c3nc(-c4ccc(Br)cc4)cs3)cc21 (stereo unspecified)	3.7*	8.2*
CCCCc1nn2cc(-c3ccccc3)nc2s1	1.5	0.5
Cc1cc(C)cc(NC(=O)C(C)CS(=O)(=O)c2ccc3c(c2)NC(=O)C(C)S3)c1 (stereo unspecified)	-0.17	nt
COc1cc(C2CC(=O)Nc3nc(N)[nH]c(=O)c32)ccc1O (stereo unspecified)	-1.2	-1.9
Cc1cc(C)n2c(n1)nc1ccccc12	nt	-2.1
CCCn1cnc2cc(NCc3ccc(C)cc3)ccc21	0.51	13*
Cc1nnc2sc(SCc3c(F)cccc3Cl)nn2c1=O	1.4	nt
Cc1cc(C)n(-c2cc(Nc3ccc(F)cc3)ncn2)n1	-0.72	nt
N[C@H](C(=O)O)[C@H]1C[C@@H]1C(=O)O	nt	7.7*
O=C(Nc1nnc(-c2ccco2)s1)C(=O)c1c[nH]c2ccccc12	17*	-2.1
COc1ccc(C2CC(=O)Nc3nc(N)[nH]c(=O)c32)cc1 (stereo unspecified)	0.84	1.2
COc1cc2c3c(c1OC)C1(C=CC(=O)C=C1)CC3N(C)CC2 (stereo unspecified)	-3	8.3*
COC(=O)C(C)NC(=O)NCc1c(-n2cccc2)sc2c1CCN(C)C2 (stereo unspecified)	-2.4	1.8
CCNc1cc(N2CCCC(C)C2)c2noc3c2c1C(=O)c1ccccc1-3 (stereo unspecified)	4.5*	-0.57
CCC[B-]1(CCC)OC(Nc2ccc3ccccc3c2)=Nc2scc[n+]21	nt	4.2*
COc1ccc(/C=C(\C#N)C(N)=S)cc1	nt	1.6
COc1cccc2c(C)nc(Nc3nc4ccccc4c(=O)[nH]3)nc12	-0.55	-0.68
O=C(NCc1ccc2c(c1)OCO2)c1ccc2nc3[nH]c4ccccc4c3nc2c1	1.7	nt
CC(C)n1c(Sc2c([N+](=O)[O-])ncn2C)nc2cc(Cl)ccc21	nt	-1.9
CC1CCC(NC(=O)C2(C)Cn3c(cc4occc43)C(=O)N2CCN2CCOCC2)CC1 (stereo unspecified)	2.2	nt
O=C(Nc1ccc2nc3c4ccccc4c4ccccc4c3nc2c1)N(CCO)c1ccccc1	nt	-2
